Source: PubChem BioAssay (NCATS)
Results filed as inconclusive are left out. Active and inactive are the calls of the source. Calls come from the whole dose curve; as a rule, active = well fitted cell-killing curve with a large enough effect; inconclusive = small, poorly fitted or top-dose-only effect, or effect the other way; inactive = flat fitted curve, though single readings scatter.

Experiments:
Assay in all cases: Primary qHTS to identify gynecologic anti-cancer compounds using libraries of approved drugs and bioactive compounds (AID 1345084); note: nearly all actives have a fitted effect of over 55% in size
C33A = conditions: Gynecologic cancer cell panel viability, ATPlite luminescence, 48 h; series mostly up to 57.5 µM
Procedure, shortened: (§1)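 Cytotoxicity screen measuring ATP content by luciferase luminescence. Each compound is applied at five concentrations for 48 h at 37 C with 5% CO2.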

CAOV3 = conditions: Gynecologic cancer cell panel viability, ATPlite luminescence, 48 h; series mostly up to 57.5 µM
Procedure, shortened: as §1

CASKI = conditions: Gynecologic cancer cell panel viability, ATPlite luminescence, 48 h; series mostly up to 57.5 µM
Procedure, shortened: as §1

Es-2 = conditions: Gynecologic cancer cell panel viability, ATPlite luminescence, 48 h; series mostly up to 57.5 µM
Procedure, shortened: as §1

HeLa = conditions: Gynecologic cancer cell panel viability, ATPlite luminescence, 48 h; series mostly up to 57.5 µM
Procedure, shortened: as §1

Hek293T = conditions: Gynecologic cancer cell panel viability, ATPlite luminescence, 48 h, control line for the selectivity index; series mostly up to 57.5 µM
Procedure, shortened: as §1

JEG-3 = conditions: Gynecologic cancer cell panel viability, ATPlite luminescence, 48 h; series mostly up to 57.5 µM
Procedure, shortened: as §1

OV90 = conditions: Gynecologic cancer cell panel viability, ATPlite luminescence, 48 h; series mostly up to 57.5 µM
Procedure, shortened: as §1

PA-1 = conditions: Gynecologic cancer cell panel viability, ATPlite luminescence, 48 h; series mostly up to 57.5 µM
Procedure, shortened: as §1

Measured: Potency

CCCCOC(=O)NS(=O)(=O)c1sc(CC(C)C)cc1-c1ccc(Cn2ccnc2)cc1
inactive: all assays above

O=[N+]([O-])c1ccc(Oc2ccc3c(c2)CCC(c2ccccc2)O3)nc1 (stereo not given)
inactive: all assays above

O=C(NCc1ccc(OC(F)(F)F)cc1)C1c2c(F)cccc2C(=O)N1CCc1ccccn1 (stereo not given)
inactive: all assays above

O=C([C@@H]1CCCN(c2ccc3[nH]c(C4(n5cc(Cl)cn5)CC4)nc3n2)C1)N1CCCC1
inactive: all assays above

Cn1cc(-c2ccc3c(c2)CCN3C(=O)Cc2cccc(C(F)(F)F)c2)c2c(N)ncnc21
inactive: all assays above

Cc1c(C(=O)NCc2cccnc2)nn(-c2ccc(Cl)cc2Cl)c1-c1ccc(Cl)cc1
inactive: all assays above

CC(C)=C[C@@H]1[C@H](CO[C@@H]2O[C@H](CO)[C@@H](O)[C@H](O)[C@H]2O)C1(C)C
inactive: all assays above

COc1cc(-c2cn(C3CCc4c(F)cccc4N(CC(F)(F)F)C3=O)nn2)ccc1-n1cnc(C)c1 (stereo not given)
inactive: all assays above

CNCc1cc(-c2ccccc2F)n(S(=O)(=O)c2cccnc2)c1
inactive: all assays above

COc1ccc(S(=O)(=O)Nc2c(C)cc(C)cc2C)cc1
inactive: all assays above

CC(=O)O[C@@H]1CC2C(/C=C(\C)C(=O)[C@@]3(O)C[C@@H](C)[C@H](OC(=O)c4ccccc4)C3/C=C/1C)C2(C)C (stereo not given in full)
inactive: all assays above

CCOC(=O)c1cnn(-c2ccccc2)c1NC(=O)c1cc2nc(-c3ccco3)cc(C(F)(F)Cl)n2n1
inactive: all assays above

C=C(C)C1=C[C@@]2(C)C(=CC1=O)CC[C@@H](O)[C@@H]2C
inactive: all assays above

CCOc1ccc(-n2c(C(C)N(Cc3cccnc3)C(=O)Cc3ccc(F)c(C(F)(F)F)c3)nc3ncccc3c2=O)cc1 (stereo not given)
inactive: all assays above

COc1c2c(nc3occc13)C(CC=C(C)C)(OC)C(O)CC2 (stereo not given)
inactive: all assays above

O=C(CSc1nc2ccccc2c(=O)n1-c1ccccc1)Nc1ccc2c(c1)CCC2
inactive: all assays above

O=S1(=O)CCN(Cc2cc(NCC3CCOCC3)c3[nH]c(-c4ccccc4)cc3c2)CC1
inactive: all assays above

NC(=O)c1nc(Nc2ccccc2)sc1NC(=O)C1CCCCC1
inactive: all assays above

Fc1ccc2c(CCNCc3cccc(OCC(F)(F)C(F)F)c3)c[nH]c2c1
inactive: all assays above

CC1CCCC(O)CCC/C=C/c2cc(OS(=O)(=O)O)cc(O)c2C(=O)O1 (stereo not given)
inactive: all assays above
